# Numbering of substitutions follows the chain as printed.
# Assays:
# Assay in all cases: yeast three-hybrid, YBZ-1, SC-Leu-His + 0.5 mM 3-AT, 4 days
# Conditions in all cases: tags: N-Gal4 AD-HA kept; label: inside an RPR1-promoter hybrid RNA with tandem MS2 sites; ssRNA
# PUM1 PUF domain R7-KYW = PUM1 PUF domain R7-KYW (Homo sapiens, UniProt Q14671 828-1176, S1079K;N1080Y;E1083W)
# Outline: (§1)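 Sequencing with Illumina followed PCR amplification of the repeat regions from transformants grown four days on SC-Leu (input) or SC-Leu-His + 0.5 mM 3-AT (selection). The transformants were strain YBZ-1 with a LexA–MS2 coat fusion and a HIS3 reporter, carrying Pumilio-1 PUF domain libraries and matching RNA elements. The interaction score is the log change in variant frequency from input to selection, computed in log2 with a pseudocount of 1 for absent variants.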
# PUM1 PUF domain R7-RPQ = PUM1 PUF domain R7-RPQ (Homo sapiens, UniProt Q14671 828-1176, S1079R;N1080P;E1083Q)
# Outline: as §1
# PUM1 PUF domain R2-IWD = PUM1 PUF domain R2-IWD (Homo sapiens, UniProt Q14671 828-1176, N899I;Y900W;Q903D)
# Sequence of PUM1 PUF domain R2-IWD (Q14671 828-1176 N899I/Y900W/Q903D): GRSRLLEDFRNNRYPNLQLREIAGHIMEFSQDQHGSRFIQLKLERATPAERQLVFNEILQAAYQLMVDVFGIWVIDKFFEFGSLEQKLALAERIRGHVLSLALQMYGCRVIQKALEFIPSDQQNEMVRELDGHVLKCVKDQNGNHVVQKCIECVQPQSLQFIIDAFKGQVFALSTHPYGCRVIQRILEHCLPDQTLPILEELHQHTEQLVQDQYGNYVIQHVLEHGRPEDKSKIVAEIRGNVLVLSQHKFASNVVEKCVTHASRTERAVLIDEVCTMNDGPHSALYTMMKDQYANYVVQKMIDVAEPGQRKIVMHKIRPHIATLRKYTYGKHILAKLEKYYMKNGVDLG
# Outline: as §1
# PUM1 PUF domain R4-GNS = PUM1 PUF domain R4-GNS (Homo sapiens, UniProt Q14671 828-1176, N971G;H972N;Q975S)
# Outline: as §1
# PUM1 PUF domain R4-MNG = PUM1 PUF domain R4-MNG (Homo sapiens, UniProt Q14671 828-1176, N971M;H972N;Q975G)
# Sequence of PUM1 PUF domain R4-MNG (Q14671 828-1176 N971M/H972N/Q975G): as the sequence (Q14671 828-1176 N899I/Y900W/Q903D) above, with I72N, W73Y, D76Q, N144M, H145N, Q148G counted along it
# Outline: as §1
# PUM1 PUF domain R5-MHM = PUM1 PUF domain R5-MHM (Homo sapiens, UniProt Q14671 828-1176, C1007M;R1008H;Q1011M)
# Outline: as §1
# PUM1 PUF domain R5-EVC = PUM1 PUF domain R5-EVC (Homo sapiens, UniProt Q14671 828-1176, C1007E;R1008V;Q1011C)
# Sequence of PUM1 PUF domain R5-EVC (Q14671 828-1176 C1007E/R1008V/Q1011C): as the sequence (Q14671 828-1176 N899I/Y900W/Q903D) above, with I72N, W73Y, D76Q, C180E, R181V, Q184C counted along it
# Outline: as §1
# PUM1 PUF domain R5-RYR = PUM1 PUF domain R5-RYR (Homo sapiens, UniProt Q14671 828-1176, C1007R;R1008Y;Q1011R)
# Outline: as §1
# PUM1 PUF domain R3-EYE = PUM1 PUF domain R3-EYE (Homo sapiens, UniProt Q14671 828-1176, C935E;R936Y;Q939E)
# Outline: as §1
# PUM1 PUF domain R6-RWV = molecular target: T1, PUM1 PUF domain R6-RWV (Homo sapiens, UniProt Q14671 828-1176, N1043R;Y1044W;Q1047V)
# T1 sequence: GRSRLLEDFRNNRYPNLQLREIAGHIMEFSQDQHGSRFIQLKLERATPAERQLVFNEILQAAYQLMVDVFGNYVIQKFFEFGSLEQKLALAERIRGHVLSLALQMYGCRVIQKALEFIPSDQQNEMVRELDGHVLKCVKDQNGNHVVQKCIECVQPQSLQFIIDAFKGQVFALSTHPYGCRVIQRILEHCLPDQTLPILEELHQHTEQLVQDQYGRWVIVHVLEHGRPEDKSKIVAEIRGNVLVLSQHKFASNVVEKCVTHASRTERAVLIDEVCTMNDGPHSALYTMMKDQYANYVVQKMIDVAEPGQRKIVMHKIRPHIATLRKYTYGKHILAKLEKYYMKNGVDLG
# Outline: as §1
# PUM1 PUF domain R6-YRS = molecular target: T2, PUM1 PUF domain R6-YRS (Homo sapiens, UniProt Q14671 828-1176, N1043Y;Y1044R;Q1047S)
# T2 sequence: T1 sequence with R216Y, W217R, V220S
# Outline: as §1
# PUM1 PUF domain R1-GGE = PUM1 PUF domain R1-GGE (Homo sapiens, UniProt Q14671 828-1176, S863G;R864G;Q867E)
# Outline: as §1
# PUM1 PUF domain R4-EPG = PUM1 PUF domain R4-EPG (Homo sapiens, UniProt Q14671 828-1176, N971E;H972P;Q975G)
# Outline: as §1
# PUM1 PUF domain R4-SPV = PUM1 PUF domain R4-SPV (Homo sapiens, UniProt Q14671 828-1176, N971S;H972P;Q975V)
# Outline: as §1
# PUM1 PUF domain R5-NCR = PUM1 PUF domain R5-NCR (Homo sapiens, UniProt Q14671 828-1176, C1007N;R1008C;Q1011R)
# Outline: as §1
# PUM1 PUF domain R5-KYV = PUM1 PUF domain R5-KYV (Homo sapiens, UniProt Q14671 828-1176, C1007K;R1008Y;Q1011V)
# Outline: as §1
# PUM1 PUF domain R3-FRP = PUM1 PUF domain R3-FRP (Homo sapiens, UniProt Q14671 828-1176, C935F;Q939P)
# Outline: as §1
# PUM1 PUF domain R4-VRG = PUM1 PUF domain R4-VRG (Homo sapiens, UniProt Q14671 828-1176, N971V;H972R;Q975G)
# Outline: as §1
# PUM1 PUF domain R3-TYW = PUM1 PUF domain R3-TYW (Homo sapiens, UniProt Q14671 828-1176, C935T;R936Y;Q939W)
# Outline: as §1
# PUM1 PUF domain R6-RWK = molecular target: T3, PUM1 PUF domain R6-RWK (Homo sapiens, UniProt Q14671 828-1176, N1043R;Y1044W;Q1047K)
# T3 sequence: T1 sequence with V220K
# Outline: as §1
sequence,measurement,setting,value
GGCUAGAACUAGUGGAUCCCCCGGCGCCCGGCGGCUCGAGCCCGGGUAAGUCUAAAUAGUCUGCAUGCCGCCGGGCGCCAUGCCUGCAGGUCGACUCUAGAAAACAUG,binding signal,PUM1 PUF domain R7-KYW,3.27 log2 enrichment (interaction score)
same,binding signal,PUM1 PUF domain R7-RPQ,2.7 log2 enrichment (interaction score)
GGCUAGAACUAGUGGAUCCCCCGGCGCCCGGCGGCUCGAGCCCGGGUAAGUGUAAAAAGUCUGCAUGCCGCCGGGCGCCAUGCCUGCAGGUCGACUCUAGAAAACAUG,binding signal,PUM1 PUF domain R2-IWD,2.12 log2 enrichment (interaction score)
GGCUAGAACUAGUGGAUCCCCCGGCGCCCGGCGGCUCGAGCCCGGGUAAGUGUACAUAGUCUGCAUGCCGCCGGGCGCCAUGCCUGCAGGUCGACUCUAGAAAACAUG,binding signal,PUM1 PUF domain R4-GNS,2.01 log2 enrichment (interaction score)
same,binding signal,PUM1 PUF domain R4-MNG,2.1 log2 enrichment (interaction score)
GGCUAGAACUAGUGGAUCCCCCGGCGCCCGGCGGCUCGAGCCCGGGUAAGUGUGAAUAGUCUGCAUGCCGCCGGGCGCCAUGCCUGCAGGUCGACUCUAGAAAACAUG,binding signal,PUM1 PUF domain R5-MHM,2.99 log2 enrichment (interaction score)
same,binding signal,PUM1 PUF domain R5-EVC,3.25 log2 enrichment (interaction score)
same,binding signal,PUM1 PUF domain R5-RYR,2.14 log2 enrichment (interaction score)
GGCUAGAACUAGUGGAUCCCCCGGCGCCCGGCGGCUCGAGCCCGGGUAAGUGUAAUUAGUCUGCAUGCCGCCGGGCGCCAUGCCUGCAGGUCGACUCUAGAAAACAUG,binding signal,PUM1 PUF domain R3-EYE,5.03 log2 enrichment (interaction score)
GGCUAGAACUAGUGGAUCCCCCGGCGCCCGGCGGCUCGAGCCCGGGUAAGUGAAAAUAGUCUGCAUGCCGCCGGGCGCCAUGCCUGCAGGUCGACUCUAGAAAACAUG,binding signal,PUM1 PUF domain R6-RWV,2.99 log2 enrichment (interaction score)
same,binding signal,PUM1 PUF domain R6-YRS,3.7 log2 enrichment (interaction score)
GGCUAGAACUAGUGGAUCCCCCGGCGCCCGGCGGCUCGAGCCCGGGUAAGUGUAAAUGGUCUGCAUGCCGCCGGGCGCCAUGCCUGCAGGUCGACUCUAGAAAACAUG,binding signal,PUM1 PUF domain R1-GGE,2.22 log2 enrichment (interaction score)
GGCUAGAACUAGUGGAUCCCCCGGCGCCCGGCGGCUCGAGCCCGGGUAAGUGUAUAUAGUCUGCAUGCCGCCGGGCGCCAUGCCUGCAGGUCGACUCUAGAAAACAUG,binding signal,PUM1 PUF domain R4-EPG,2.97 log2 enrichment (interaction score)
same,binding signal,PUM1 PUF domain R4-GNS,4.46 log2 enrichment (interaction score)
same,binding signal,PUM1 PUF domain R4-SPV,3.71 log2 enrichment (interaction score)
GGCUAGAACUAGUGGAUCCCCCGGCGCCCGGCGGCUCGAGCCCGGGUAAGUUUAAAUAGUCUGCAUGCCGCCGGGCGCCAUGCCUGCAGGUCGACUCUAGAAAACAUG,binding signal,PUM1 PUF domain R7-RPQ,5.16 log2 enrichment (interaction score)
GGCUAGAACUAGUGGAUCCCCCGGCGCCCGGCGGCUCGAGCCCGGGUAAGUGUCAAUAGUCUGCAUGCCGCCGGGCGCCAUGCCUGCAGGUCGACUCUAGAAAACAUG,binding signal,PUM1 PUF domain R5-NCR,1.7 log2 enrichment (interaction score)
same,binding signal,PUM1 PUF domain R5-RYR,4.57 log2 enrichment (interaction score)
same,binding signal,PUM1 PUF domain R5-KYV,5.44 log2 enrichment (interaction score)
GGCUAGAACUAGUGGAUCCCCCGGCGCCCGGCGGCUCGAGCCCGGGUAAGUGUAAGUAGUCUGCAUGCCGCCGGGCGCCAUGCCUGCAGGUCGACUCUAGAAAACAUG,binding signal,PUM1 PUF domain R3-FRP,2.47 log2 enrichment (interaction score)
GGCUAGAACUAGUGGAUCCCCCGGCGCCCGGCGGCUCGAGCCCGGGUAAGUGUUAAUAGUCUGCAUGCCGCCGGGCGCCAUGCCUGCAGGUCGACUCUAGAAAACAUG,binding signal,PUM1 PUF domain R5-NCR,4.23 log2 enrichment (interaction score)
same,binding signal,PUM1 PUF domain R5-RYR,4.47 log2 enrichment (interaction score)
same,binding signal,PUM1 PUF domain R5-KYV,4.52 log2 enrichment (interaction score)
GGCUAGAACUAGUGGAUCCCCCGGCGCCCGGCGGCUCGAGCCCGGGUAAGUGUAAAUAGUCUGCAUGCCGCCGGGCGCCAUGCCUGCAGGUCGACUCUAGAAAACAUG,binding signal,PUM1 PUF domain R4-EPG,1.2 log2 enrichment (interaction score)
same,binding signal,PUM1 PUF domain R4-GNS,2.34 log2 enrichment (interaction score)
same,binding signal,PUM1 PUF domain R4-VRG,4.34 log2 enrichment (interaction score)
same,binding signal,PUM1 PUF domain R6-RWV,5.13 log2 enrichment (interaction score)
same,binding signal,PUM1 PUF domain R3-TYW,5.67 log2 enrichment (interaction score)
same,binding signal,PUM1 PUF domain R4-SPV,1.64 log2 enrichment (interaction score)
same,binding signal,PUM1 PUF domain R5-RYR,2.49 log2 enrichment (interaction score)
same,binding signal,PUM1 PUF domain R6-RWK,6.43 log2 enrichment (interaction score)
same,binding signal,PUM1 PUF domain R3-EYE,2.67 log2 enrichment (interaction score)
same,binding signal,PUM1 PUF domain R5-KYV,4.2 log2 enrichment (interaction score)
